Data on one molecule can be found in PubChem BioAssay AID1788 (Vanderbilt High Throughput Screening Facility, 2009).

The structures appear in SMILES notation. A number with no mark means an inactive call. How the calls were made is not given here.

This assay has as its system Platelet Activating Factor (PAF) (human). As to the kind of experiment: PubChem AID 1788. The note with it: MDS Pharma lead profiling panel, radioligand binding, at 10 µM, active compounds read high.

For `CCOC(=O)N1CCC(NCCNC(=O)c2ccccc2C)CC1`, the inhibition (as a rule, the share of the control response that was lost under treatment) is 0%.
